# According to PMC4336329 (PLoS ONE, 2015):
# Screen size: about 310,000 compounds; about 14,000 (4.5%) showed an effect of 50% or more. Effects have a minus sign here. What follows is part of a selection rich in strong results, with near analogues and random picks from the rest.
# Target: human ether-à-go-go-related gene (hERG) potassium channel (human, UniProt Q12809)
# Assay: primary screen, population patch clamp on CHO cells stably expressing hERG; higher = less effect of the substance
# 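Further: peak tail current of the secondary pulse compared with the same well before compound.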
# Chain of human ether-à-go-go-related gene (hERG) potassium channel (Q12809 whole entry, looked up): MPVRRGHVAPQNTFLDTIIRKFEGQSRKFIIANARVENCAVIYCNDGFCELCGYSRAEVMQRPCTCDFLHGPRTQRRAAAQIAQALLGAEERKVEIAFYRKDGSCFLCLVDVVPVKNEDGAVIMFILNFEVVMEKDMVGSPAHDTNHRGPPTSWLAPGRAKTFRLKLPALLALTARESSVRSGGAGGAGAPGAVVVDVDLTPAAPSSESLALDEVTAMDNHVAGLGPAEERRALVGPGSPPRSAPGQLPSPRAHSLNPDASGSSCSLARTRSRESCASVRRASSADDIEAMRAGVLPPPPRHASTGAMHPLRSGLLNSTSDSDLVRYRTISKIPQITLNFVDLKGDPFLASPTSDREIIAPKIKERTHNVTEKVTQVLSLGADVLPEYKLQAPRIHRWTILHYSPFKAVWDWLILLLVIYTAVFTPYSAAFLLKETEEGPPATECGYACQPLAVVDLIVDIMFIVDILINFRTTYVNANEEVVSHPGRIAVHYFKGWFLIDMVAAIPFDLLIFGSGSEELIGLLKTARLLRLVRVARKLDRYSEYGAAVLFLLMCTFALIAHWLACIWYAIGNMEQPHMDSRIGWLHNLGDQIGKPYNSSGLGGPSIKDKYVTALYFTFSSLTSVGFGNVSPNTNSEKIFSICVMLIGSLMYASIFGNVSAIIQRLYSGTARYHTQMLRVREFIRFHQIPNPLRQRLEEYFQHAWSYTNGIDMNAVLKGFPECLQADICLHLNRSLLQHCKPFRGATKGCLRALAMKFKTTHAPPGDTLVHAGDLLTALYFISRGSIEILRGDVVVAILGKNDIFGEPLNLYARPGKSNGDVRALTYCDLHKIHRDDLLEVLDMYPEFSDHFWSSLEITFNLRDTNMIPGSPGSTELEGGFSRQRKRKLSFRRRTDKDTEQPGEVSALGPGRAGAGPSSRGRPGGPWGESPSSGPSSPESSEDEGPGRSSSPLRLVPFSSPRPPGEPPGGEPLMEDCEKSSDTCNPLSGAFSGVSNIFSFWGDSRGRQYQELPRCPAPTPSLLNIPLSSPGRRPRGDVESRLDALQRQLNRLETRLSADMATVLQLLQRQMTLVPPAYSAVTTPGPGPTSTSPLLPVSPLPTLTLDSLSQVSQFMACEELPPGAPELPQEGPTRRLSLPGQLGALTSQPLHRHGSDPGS
row,Compound,"hERG current change (%, negative = inhibition) at 10uM [%]"
1,COc1ccc(NC(=O)CSc2ccc3nnc(-c4cccnc4)n3n2)cc1,-50.4
2,CC(=O)Nc1cccc(-c2nc3ccccc3[nH]2)c1,1.87
3,Cc1ccc(P(=O)(OCCN2CCOCC2)C(C)(C)C)o1 (centres unmarked),-4.4
4,O=C(NCc1ccco1)c1ccc(Br)c(S(=O)(=O)N2CCCCC2)c1,-53
5,CC1CC(C)CN(CCOc2ccc(Cl)cc2Cl)C1.O=C(O)C(=O)O (centres unmarked),-67.3
6,Cc1ccc(/C=N/NC(=O)c2cc3c(ccc4ccccc43)o2)cc1[N+](=O)[O-],3.49
7,CCN(CC(=O)Nc1c(F)cccc1F)C(=O)CSc1ccccc1,8.37
8,Nc1c(N(C(=O)Nc2ccc(Cl)c(Cl)c2)C2CCCC2)c(=O)[nH]c(=O)n1Cc1ccccc1,24.7
9,COc1cccc(CNS(=O)(=O)c2ccc(S(=O)(=O)N3CCCC3)cc2)c1,7.51
10,Cc1cc(S(=O)(=O)NCCCN2CCOCC2)c(Cl)cc1Cl,-13.1
11,CCN(CC(=O)Nc1c(F)cccc1F)C(=O)c1cccnc1SC,6.33
12,CC(C)Cc1ccc(CN2CCCC(NC(=O)c3ccnn3C)C2)cc1 (centres unmarked),-68.7
13,Cc1ccc(-c2nnc3sc(CCc4ccccc4)nn23)cc1,6.39
14,CCc1nn(C(C)C(=O)Nc2cccc(C)c2C)c(=O)c2cc3occc3n12 (centres unmarked),-0.753
15,COc1ccc(OC)c(CN2CCCC(C(=O)c3ccccc3SC)C2)c1 (centres unmarked),-75.9
16,O=C(COc1ccc(Cl)cc1)N1CCN(Cc2ccc([N+](=O)[O-])cc2)CC1.O=C(O)C(=O)O,-74.2
17,Cc1cc(NC(=O)c2ccc(Br)c(S(=O)(=O)N3CCCC3)c2)no1,0.115
18,Cc1nc2cc(C(=O)O)ccc2n1C1CCCCC1,7.52
19,CCN(CC)CCNc1ncnc2c1[nH]c1ccc(OC)cc12,-63.4
20,CC(C)(C)NC(=O)C(c1ccc(F)cc1)N(Cc1ccccc1Cl)C(=O)c1ccn[nH]1 (centres unmarked),25.6
21,O=C(NCc1ccco1)/C(=C\c1ccccc1)NC(=O)c1ccccc1,6.85
22,Cc1cc(=O)oc2cc(OCC(=O)NCCCN3CCCC3=O)ccc12,29.5
23,O=C(c1ccc(F)cc1)N1CCC(C(=O)N2CCN(Cc3ccc4c(c3)OCO4)CC2)CC1,-10.5
24,CCN(CC)CCCNc1nc2ccccc2c2nc(-c3ccncc3)nn12,-56.6

row,Compound,"hERG current change (%, negative = inhibition) at 10uM [%]"
1,CC(Sc1nnc(CN2CCCC2)n1Cc1ccccc1)C(=O)Nc1ccc(F)cc1 (centres unmarked),-61.4
2,CCOC(=O)c1ccc(-n2c(CN3CCOCC3)nc3ccc([N+](=O)[O-])cc3c2=O)cc1,1.65
3,O=C(NC1CCN(Cc2ccccc2)CC1)c1cncc(Br)c1,-64.1
4,COc1ccc(-n2cc3ccc([N+](=O)[O-])cc3n2)cc1,7.2
5,CN(CC(=O)Nc1ccc(Cl)c(C(F)(F)F)c1)C(=O)/C=C/c1ccco1,5.99
6,Cc1cc(C)cc(OCC(=O)Nc2ccccc2N2CCCCC2)c1,-0.491
7,Cc1cccc(OCC(=O)N/N=C\c2cc3c(cc2[N+](=O)[O-])OCO3)c1C,-7.82
8,O=C(c1cccnc1Nc1ccccc1F)N1CCOCC1,11.7
9,CSc1cccc(NC(=O)CN(C2CCCCC2)S(C)(=O)=O)c1,-7.59
10,Cc1oc(-c2ccc(Cl)cc2)nc1CN1CCCC(C(=O)NCc2ccco2)C1 (centres unmarked),-71.9
11,CC(Oc1cccnc1[N+](=O)[O-])C(=O)Nc1ccc(Cl)cn1 (centres unmarked),-16.6
12,CCC(C)(C)NC(=O)C(c1ccc(OC)cc1)N(C(=O)CCC(=O)Nc1cc(C)on1)c1ccc(OC)c(OC)c1 (centres unmarked),3.38
13,Cc1cccc(-n2ncc3c2CCCC3NC(=O)Cc2c(C)noc2C)c1C (centres unmarked),15.9
14,O=S(=O)(c1ccc2ccccc2c1)N1CCN=C1SCc1cccnc1,-43.9
15,CN1CCC(N2CCN(c3cccc(C(F)(F)F)c3)CC2)CC1,-12.8
16,C=C(C)Cn1c(=O)c2c(nc3n2CCCN3Cc2ccccc2)n(C)c1=O,-17.9
17,Cc1ccc(-c2nnc3c4ccccc4c(C)nn23)cc1S(=O)(=O)N1CCN(CCO)CC1,-32.9
18,CN1CCN(c2ccccc2NC(=O)COc2ccc(Cl)cc2)CC1,-59.9
19,CCCN1CCN(c2ccc(S(N)(=O)=O)cc2[N+](=O)[O-])CC1,-31.4
20,CN1CCN(C(=O)/C(=C/c2cccs2)NC(=O)c2ccco2)CC1,-70.5
21,COc1ccc(CNC(=O)C[C@H]2C(=O)N(Cc3ccc(OC)cc3)C[C@@H]2Cc2ccccc2)cc1,-45.9
22,CN(c1ccc(C(=O)NCc2ccc3c(c2)OCO3)cc1)S(=O)(=O)c1ccccc1,-4.02
23,Br.CCCCCCCCn1c2c(c(=N)c3c1CCC3)CCCC2,-76.1
24,Cc1ccc(C)c(C(=O)CC2(O)C(=O)N(C)c3ccccc32)c1 (centres unmarked),8.85

row,Compound,"hERG current change (%, negative = inhibition) at 10uM [%]"
1,O=C1c2cccc3cccc(c23)C(=O)N1CCN1CCN(C(=S)Nc2ccc(Cl)cc2)CC1,16.4
2,O=c1c2ccccc2nc(SCc2cc(F)cc3c2OCOC3)n1Cc1ccco1,-2.26
3,CCOc1ccccc1NC(=O)NCc1ccc2c(c1)OCO2,22.4
4,O=C(Cn1cnc2c(oc3ccccc32)c1=O)c1ccccc1,2.38
5,Cc1ccc(NC2=NCCCS2)c(C)c1C,-11.5
6,C=CCN1C(=O)NC(=O)C(CCc2ccncc2)(CCc2ccncc2)C1=O,-41.8
7,Cc1ncc(CN2CCCC(C(=O)Nc3ccc(-c4ccco4)cc3)C2)n1C (centres unmarked),-59.6
8,CC(C)(C)P(=O)(c1ccncc1)N1CCCC1 (centres unmarked),2.14
9,CCCN1CCc2c(sc(NC(=O)CCS(=O)(=O)c3ccccc3)c2C(=O)OC)C1.Cl,-67
10,CC(=O)c1ccc(N2CCN(C(=O)c3cc(-c4cccnc4)nc4ccc(Br)cc34)CC2)cc1,2.5
11,Cc1cccc(OCC(=O)Nc2ccccc2N2CCCCC2)c1,2.17
12,Cc1ccc2nc(-c3cccc(-c4cccc(Cl)c4)c3)c(NCc3ccccc3)n2c1.O=C(O)C(F)(F)F,16.3
13,O=C(CN1CCN(S(=O)(=O)c2ccc(Cl)cc2)CC1)Nc1ccc2c(c1)OCO2,-65
14,CCOCCCNC(=O)C(c1ccc(Cl)cc1)N1CCN(C(=O)c2ccco2)CC1 (centres unmarked),-0.366
15,O=C(NC(=S)NCCN1CCOCC1)c1ccc(Cl)cc1,-13.2
16,CCCCCCNCc1cccc(Br)c1.Cl,-11.3
17,COc1ccccc1N1CCN(CCCCCCOc2ccc(F)cc2)CC1,-67.2
18,CC(C)Cc1ccc(CN2CCCC(NC(=O)c3ccoc3)C2)cc1 (centres unmarked),-70.9
19,CCN1CCN(c2ccc(S(=O)(=O)N3CCCCC3)cc2NC(=O)c2ccccc2)CC1,-46
20,COc1ccc(S(=O)(=O)c2cnc3ccc(OC)cc3c2N2CCC3(CC2)OCCO3)cc1,-28.5
21,Cc1ccc(NCN2C(=O)C3CC=CCC3C2=O)cc1 (centres unmarked),2.67
22,Cc1cnc(CN2CCCC(C(=O)c3ccc4c5c(cccc35)CC4)C2)[nH]1 (centres unmarked),-31.7
23,O=C(COc1cccc2c1CCN(Cc1ccc(Br)cc1)C2=O)NCc1ccco1,-70.6
24,CCCN1C2CCCC1CC(NC(=O)c1cccc(Cl)c1)C2 (centres unmarked),-38.9

row,Compound,"hERG current change (%, negative = inhibition) at 10uM [%]"
1,COc1ccc(CN2CCN(CCC(C)C)C(CCO)C2)cc1Cn1cncn1 (centres unmarked),1.78
2,CN(C)C(=O)CSc1nc(-c2ccccc2)nc2c1CCCC2,-5.09
3,Br.COCCn1c(-c2ccccc2)csc1=Nc1cccnc1,-68.3
4,O=C(NCc1ccco1)c1ccc(CS(=O)(=O)c2cccc(C(F)(F)F)c2)o1,-60.3
5,Cc1nnc(SCC(=O)Nc2nsc(-c3ccc(Cl)cc3)n2)s1,0.522
6,O=C(CCC1CCCCC1)Nc1ccccc1O,3.23
7,Nc1ccc2c(c1)nnn2-c1ccccc1,-7.35
8,CC1CN(c2ccc([N+](=O)[O-])cc2C#N)CC(C)O1 (centres unmarked),-48.6
9,O=S(=O)(Nc1cccnc1)c1ccc(F)cc1,16.6
10,O=C(c1cccc(F)c1F)N1CCCC1,24.7
11,COc1cc(-c2nnc(-c3ccncc3)o2)ccc1OCc1ccccc1,4.05
12,O=C(NCCCn1ccnc1)/C(=C/c1ccc(F)cc1)NC(=O)c1ccccc1,-75.6
13,COc1ccnc2c1c(=O)n(Cc1ccc(F)cc1)c(=O)n2C,-6.22
14,CC(C)[C@@H](COc1ccccc1)N1CCN(Cc2ccccc2)CCC1=O,-29.6
15,Nc1cncc(C(=O)O)c1 [26671297],4.06
16,CCN1CCCC1CN(Cc1cc2ccc(C)cc2[nH]c1=O)C(=S)Nc1cccc(OC)c1 (centres unmarked),-70.7
17,COc1ccc(Cn2c(N)c(C#N)c3nc4ccccc4nc32)cc1,11.2
18,COc1ccc(CN2CC(C(N)=O)Oc3ccccc32)cc1F (centres unmarked),3.16
19,COc1cccc(CN(C)C(=O)CSCC(=O)Nc2ccc(C)cc2)c1OC,-12.9
20,CCN(CC)C(=O)CSc1nnnn1-c1ccc(F)c(Cl)c1,-3.28
21,CC(O)CNCCCOc1ccc(Cl)cc1C(C)(C)C.O=C(O)C(=O)O (centres unmarked),-15.9
22,CC(Nc1nc(-c2cccc(Br)c2)cs1)c1nc2cc(Cl)c(N3CCCCC3)cc2n1CCOCCO (centres unmarked),-19.1
23,O=C(NC1CC1)C1CCN(c2nc3ccccc3s2)CC1,-5.63
